Growth data for 38 compounds are collected here from PubChem BioAssay (NCI).

About 83,000 compounds went through this panel and 20% of them were active in at least one assay; those are over-represented in the sample as a whole.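 Compound tested at a single concentration for 48 hours in 96-well plates; a percent growth value below 10 was scored as active.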 Activity calls are given as the source filed them.

For this experiment, the system named is NCI-H522 lung. Description: NCI-60 one-dose screen, 48 h (100 = growth as untreated, 0 = no growth, -100 = all killed). Particulars: 10 µM unless noted.
On to `CNC(=O)c1cc(Oc2ccc3nc(NC(=O)Nc4ccc(CN5CCOCC5)c(C(F)(F)F)c4)sc3c2)ccn1`, for which the growth was 22.4% (inactive).

As for `Cc1cc(N/N=C/c2nc(-c3ccc(Cl)cc3)oc2C)c2cc(Br)ccc2n1`, the growth is -1.02% (active).

Turning to `COc1cc(-c2cc(-c3nc4ccc(Cl)cc4[nH]3)[nH]n2)cc(OC)c1OC`, the growth is 45.3% (inactive).

Consider `COc1ccc(-c2cc(-c3cccnc3)nc3sc4c(=O)n(-c5ccc(C)cc5)cnc4c23)cc1OC`, for which the growth was 99.8% (inactive).

Regarding `CN(C)c1ccc(/C=C\C2=[N+](C)c3ccccc3C2(C)C)cc1`, the growth was -23.7% (active).

Regarding `COc1ccc(-c2cc(-c3cccnc3)nc3sc4c(=O)n(-c5ccc(C)cc5)nnc4c23)cc1OC`, the growth is 101% (inactive).

As for `COc1ccc(C/C(C)=C(\c2ccc(Cl)cc2)c2ccc(OCCN3CCCCCC3)cc2)cc1`, the growth was 73.5% (inactive).

On to `O=C1C=CC(=O)N1c1ccc(Cc2ccc(N3C(=O)C=CC3=O)cc2)cc1`, for which the growth is 94.5% (inactive).

Turning to `CN1CCN(Cc2ccc(NC(=O)c3[nH]ncc3Nc3ncnc4[nH]ccc34)cc2)CC1`, the growth was 1.39% (active).

Turning to `O=C(Nc1ccc(Oc2ccc(F)cc2)c(Cl)c1)c1cccnc1`, the growth is 72.3% (inactive).

With `OC(c1cccc(C(F)(F)F)c1)c1cnccc1NC1CCCCCC1` (stereo not drawn), the growth was 58.6% (inactive).

Consider `NS(=O)(=O)c1ccc(Nc2nc3n[nH]c(Nc4ccccc4)c3c(=O)[nH]2)cc1`, for which the growth was 90.4% (inactive).

`O=C1/C(=C/c2ccccc2)CN(CCC(=O)N2C/C(=C\c3ccccc3)C(=O)/C(=C/c3ccccc3)C2)C/C1=C\c1ccccc1`: the growth was 53.9% (inactive).

For `CN1CCN(Cc2ccc(NC(=O)c3[nH]ncc3Nc3ncnc4c3CCC4)cc2)CC1`, the growth is 13.7% (inactive).

Take `O=C1C(=O)N(CCCCn2cc(CO)nn2)c2ccccc21`: the growth is 90.1% (inactive).

Regarding `Cc1cc(Nc2nc(N3CCN(C)CC3)nc3ccccc23)n[nH]1`, the growth is 41.2% (inactive).

`CC(=O)C1=C(O)C=C2Oc3c(C(=O)/C=C/c4cc(Cl)cc(Cl)c4)c(O)c(C)c(O)c3[C@]2(C)C1=O`: the growth was -52.2% (active).

Take `O=C(Nc1ccc(CN2CCOCC2)cc1)c1[nH]ncc1Nc1ncnc2sccc12`: the growth was 7.15% (active).

`COc1cc(-c2c3sc(=O)[nH]c3nc3c2c(=O)[nH]n3C(C)C)cc2c1OCO2`: the growth was 96.8% (inactive).

With `O=C1/C(=C/c2ccc(Cl)c(Cl)c2)CN(C(=O)CCN2CCC(=NO)CC2)C/C1=C\c1ccc(Cl)c(Cl)c1`, the growth is -90.4% (active).

In the case of `CCN(CC)CCCC(C)Nc1ccnc2c(OC)cccc12` (stereo not drawn), the growth is 104% (inactive).

In the case of `COc1ccc(-c2cn3c(-c4ccc(OC)cc4)cnc3c(Oc3ccc4c(C)cc(=O)oc4c3)n2)cc1`, the growth is 39.6% (inactive).

For `CN1CCN(Cc2ccc(NC(=O)c3[nH]ncc3Nc3ncnc4sccc34)cc2)CC1`, the growth is 14% (inactive).

On to `O=C([C@@H](COCc1ccccc1)N1C(=O)[C@@H](N2C(=O)OC[C@@H]2c2ccccc2)[C@H]1/C=C/c1ccccc1)N1CCC(CCN2CCCCC2)CC1`, for which the growth is 57.1% (inactive).

With `OCCNCCNc1c2ccccc2nc2ccccc12`, the growth is 41.6% (inactive).

In the case of `CC[C@H](Nc1ncnc(N)c1C(N)=O)c1nc2cccc(NCc3ccc(C(=O)NO)cc3)c2c(=O)n1-c1ccccc1`, the growth is 35.9% (inactive).

`CCCCCCCCCc1cc(CN2CCCCC2)c(O)c(CN2CCCCC2)c1`: the growth is 49.2% (inactive).

Regarding `CN1CCN(Cc2ccc(NC(=O)c3cncc(C#Cc4cnc(N)c5cccnc45)c3)cc2C(F)(F)F)CC1`, the growth is 28.4% (inactive).

Take `C=C1CC2(OC1=O)C(=O)N(CCCCCCCCCCCCN1C(=O)C3(CC(=C)C(=O)O3)c3ccccc31)c1ccccc12` (stereo not drawn): the growth is 16.2% (inactive).

With `Cn1c2ccccc2c2c3c(c4c5ccccc5[nH]c4c21)C(=O)N(N)C3=O`, the growth was 50.2% (inactive).

Regarding `Cn1c2ccccc2c2c3c(c4c5ccccc5n(CCCCCC#N)c4c21)C(=O)N(O)C3=O`, the growth was -51.9% (active).

Take `COC(/C=C/c1ccc([N+](=O)[O-])cc1)OC`: the growth was 86.9% (inactive).

With `O=C(CNC1C2CC3CC(C2)CC1C3)Sc1nnc2sc3ccccc3n12` (stereo not drawn), the growth was 96.4% (inactive).

For `C=CC[N+]1(CC)CCN=C1CCCCCCCCCCCCCCCCC` (stereo not drawn), the growth is -85.2% (active).

With `CN1CCN(Cc2ccc(NC(=O)c3[nH]ncc3Nc3ccnc4ccsc34)cc2)CC1`, the growth is 47.2% (inactive).

Consider `CN1/C(=C\C=C\C2=[N+](C)c3ccccc3C2(C)C)C(C)(C)c2ccccc21`, for which the growth is -41.7% (active).

Regarding `CS(=O)(=O)c1ccc(-c2cnc3ccc(-c4cccc(S(C)(=O)=O)c4)nn23)cc1`, the growth is 58.4% (inactive).

Turning to `COc1ccc(C/C(C)=C(\c2ccc(OCCN3CCCCCC3)cc2)c2ccc(OC(=O)C3CCCCC3)cc2)cc1`, the growth was 63.4% (inactive).
